Laboratory results taken from PubChem BioAssay (NCATS).
Several values for one entry are separate records, joined by “and”; a condition that tells them apart may be missing. Identical values can stand only once. Records with an inconclusive call do not appear. Where a call stands in place of a potency, no number is given. Activity calls are given as the source filed them. Unless noted, calls come from the whole dose curve; as a rule, active = well fitted curve in the direction sought with a large enough effect; inconclusive = small, poorly fitted or top-dose-only effect, or another doubt; inactive = no such curve, though single readings can be large; an effect the other way counts as inactive or inconclusive.

How the values were obtained:
[1] = biological target: Peroxisome proliferator-activated receptor gamma (Homo sapiens) (UniProt P37231); test: qHTS assay for small molecule agonists of peroxisome proliferator-activated receptor gamma signaling (AID 588536; active = well fitted curve in the direction sought with a large enough effect in the signal ratio, with a control signal flat, not every such curve was filed as active; the % refers to the signal ratio)
In short: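 Beta-lactamase reporter read-out: CCF4 fluorescence (ex 405, em 460/530 nm) after 2 h at RT. HEK293 GeneBLAzer cells were treated for 16 h at 37 C. Hill fits gave EC50 and efficacy versus 2 uM rosiglitazone (100%) and DMSO (0%).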

[2] = biological target: Vitamin D3 receptor (Homo sapiens) (UniProt P11473); test: qHTS assay for small molecule antagonists of vitamin D receptor signaling (AID 588541; calls by dose curve;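 note: receptor activated by calcitriol during compound treatment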)
In short: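 VDR-UAS-bla HEK293T cells in 2% charcoal-stripped FBS were stimulated with 1-alpha,25-dihydroxyvitamin D3 (3 nM final) plus compound for 16 h at 37 C. The beta-lactamase CCF4 readout was normalized to 50 nM agonist and DMSO, and Hill fits gave IC50.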

[3] = biological target: Vitamin D3 receptor (Homo sapiens) (UniProt P11473); test: qHTS assay for small molecule agonists of vitamin D receptor signaling (AID 588543; calls by dose curve)
In short: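 qHTS in agonist mode: compound titrations stimulate a VDR-driven β-lactamase reporter in HEK293T cells over 16 h at 37 °C. Response normalized to 50 nM 1α,25-dihydroxyvitamin D3 = 100%, DMSO = 0%; Hill fitting gives EC50 and maximal response.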

[4] = biological target: Luciferin 4-monooxygenase (Photinus pyralis) (UniProt P08659); test: Biochemical firefly luciferase enzyme assay for NPC (AID 624030);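 note: purified P. pyralis luciferase at 10 nM with luciferin and ATP substrate; nearly all actives have a fitted effect of over 70% in size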
In short: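 Purified P. pyralis luciferase at 10 nM in 50 mM Tris Acetate (final), luminescence read within 5 minutes of enzyme addition to compounds. Activity normalised to PTC124 versus DMSO; concentration-response curves classed by r2, magnitude and activity.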

[5] = S16 Schwann cell viability assay (CellTiter-Glo assay) (AID 624031); note: nearly all actives have a fitted effect of over 70% in size; note: potency is the fitted concentration of half-maximal effect
In short: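 Luminescent ATP read-out (CellTiter-Glo) after 24 h compound exposure of native S16 rat Schwann cells at 37 °C. Signals were normalized between cell-free wells and DMSO-treated cells, set as 0% activity.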

[6] = S16 Schwann cell PMP22 intronic element firefly luciferase assay (AID 624032); note: nearly all actives have a fitted effect of over 30% in size; note: potency is the fitted concentration of half-maximal effect
In short: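 Rat S16 Schwann cells stably carrying firefly luciferase driven by a PMP22 intronic element, in 10% FBS, treated 24 h at 37 C. ONE-Glo luminescence normalized to PTC124 control and DMSO (0%); curves classed by r2, magnitude and activity.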

[7] = S16 Schwann cell PMP22 intronic element beta-lactamase assay (AID 624044; calls by dose curve; note: nearly all actives have a fitted effect of over 15% in size); settings: S16 rat Schwann cells, PMP22 element beta-lactamase FRET, 24 h; ratio activity, negative = inhibition: at 38.3 µM (top of the series)
In short: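 Beta-lactamase reporter under a PMP22 intronic regulatory element in stable S16 rat Schwann cells; 24 h compound exposure. 460 nm blue signal normalized between DMSO (0%) and potassium clavulanate, with 535 nm FRET tracking viability; curves classed by r2 and response.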

[8] = biological target: Peroxisome proliferator-activated receptor gamma (Homo sapiens) (UniProt P37231); test: qHTS assay for small molecule antagonists of peroxisome proliferator-activated receptor gamma signaling (AID 588537; active = well fitted inhibition curve with a large enough effect in the signal ratio, with a control signal flat, not every such curve was filed as active; the % refers to the signal ratio; note: potency is the fitted concentration of half-maximal effect;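 for activity, negative = inhibition: reporter cells co-stimulated with 50 nM rosiglitazone agonist during compound treatment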)
In short: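 Read-out: CCF4 fluorescence (ex 405, em 460/530 nm) after 2 h at RT. Cells were HEK293 carrying a UAS-bla reporter and treated 16 h at 37 C with compound plus rosiglitazone (50 nM final). Normalized to rosiglitazone and DMSO.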

[9] = qHTS assay for small molecule agonists of retinoid X receptor alpha signaling (AID 588544; calls by dose curve); settings: HEK293T RXRa-UAS-bla, beta-lactamase reporter, 18 h; 530 nm emission
[10] = biological target: Retinoic acid receptor RXR-alpha (Homo sapiens) (UniProt P19793); test: as above
[11] = biological target: Thyroid hormone receptor beta (Homo sapiens) (UniProt P10828); test: qHTS assay for small molecule agonists of thyroid hormone receptor beta signaling (AID 588545; calls by dose curve)
In short: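 HEK 293 TR-UAS-bla; agonist mode; 18 hrs, 37 C; CCF4, ex 405/em 460 and 530 nm; norm. T3 10 nM = 100%, DMSO = 0%; Hill fit → EC50, efficacy.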

[12] = qHTS assay for small molecule antagonists of retinoid X receptor alpha signaling (AID 588546; active = well fitted inhibition curve with a large enough effect in the signal ratio, with a control signal flat, not every such curve was filed as active; the % refers to the signal ratio; note: potency is the fitted concentration of half-maximal effect;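 for max response: cells stimulated with 9-cis-retinoic acid as agonist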); settings: HEK293T RXRa-UAS-bla, beta-lactamase ratio, antagonist mode; measured here: W530 green channel, cytotoxicity proxy
In short: (§1)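 Beta-lactamase reporter inhibition, read as CCF4 fluorescence ratio (ex 405, em 460/530 nm) after 2 h at RT. HEK293T UAS-bla cells, 2500/well, were stimulated with 9-cis-RA at 500 or 100 nM final alongside test compound for 18 h at 37 C.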

[13] = biological target: Retinoic acid receptor RXR-alpha (Homo sapiens) (UniProt P19793); test: as above; settings: HEK293T RXRa-UAS-bla, beta-lactamase ratio, antagonist mode
In short: as §1

[14] = biological target: Thyroid hormone receptor beta (Homo sapiens) (UniProt P10828); test: qHTS assay for small molecule antagonists of thyroid hormone receptor beta signaling (AID 588547; active = well fitted inhibition curve with a large enough effect in the signal ratio, with a control signal flat, not every such curve was filed as active; the % refers to the signal ratio; note: potency is the fitted concentration of half-maximal effect;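 for activity change % (negative = inhibition): cells stimulated with 0.4 nM T3 agonist during compound exposure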); settings: TR-UAS-bla HEK293, beta-lactamase ratio, antagonist mode, 18 h
In short: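 TR-UAS-bla GripTite HEK293 cells in 2% charcoal/dextran FBS medium; compounds 0.59 nM to 92 uM with T3 at 0.4nM final, 18 h at 37 C. Beta-lactamase read by CCF4 fluorescence (460/530 nm); Hill fits gave IC50 and efficacy.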

[15] = biological target: Voltage-gated inwardly rectifying potassium channel KCNH2 (Homo sapiens) (UniProt Q12809); test: qHTS Assay for Small Molecule Inhibitors of the Human hERG Channel Activity (AID 588834);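 note: lower thallium flux fluorescence means stronger hERG block; nearly all actives have a fitted effect of over 50% in size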; note: potency is the fitted concentration of half-maximal effect
In short: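 Cells were infected with hERG-BacMam virus for 4 hrs at room temperature, grown overnight, then seeded at 2000/well. After dye loading and roughly 10 min compound treatment, thallium influx was triggered and fluorescence recorded.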

[16] = biological target: Glucocorticoid receptor (Homo sapiens) (UniProt P04150); test: qHTS assay for small molecule agonists of glucocorticoid receptor signaling (AID 588532; active = well fitted curve in the direction sought with a large enough effect in the signal ratio, with a control signal flat; the % refers to the signal ratio); settings: HeLa MMTV-bla, beta-lactamase ratio, agonist, 18 h; stronger effect = higher value; percent of dexamethasone control, DMSO zero
In short: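 MMTV-bla HeLa beta-lactamase reporter cells in 1% charcoal/dextran FBS medium, compounds up to 92 uM for 18 h at 37 C, CCF4 readout; normalized to 0.1 uM dexamethasone (100%), EC50 and efficacy from Hill fits.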

[17] = qHTS assay for small molecule antagonists of peroxisome proliferator-activated receptor delta signaling (AID 588535; active = well fitted inhibition curve with a large enough effect in the signal ratio, with a control signal flat, not every such curve was filed as active; the % refers to the signal ratio; note: potency is the fitted concentration of half-maximal effect;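 for max response: cells co-treated with a PPAR-delta agonist as stimulator during compound exposure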); settings: HEK293T PPARd-UAS-bla, beta-lactamase FRET ratio, 18 h; 460 nm channel
In short: (§2)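 Beta-lactamase reporter read-out (405 nm excitation, 460/530 nm emission) after CCF4 loading for 2 hrs at RT. HEK293T PPAR-delta-UAS-bla cells, 2% charcoal/dextran FBS, compounds for 18 hrs at 37 C. Hill fit gave IC50 and efficacy.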

[18] = biological target: Peroxisome proliferator-activated receptor delta (Homo sapiens) (UniProt Q03181); test: as above
In short: as §2

Sequence of Retinoic acid receptor RXR-alpha (Homo sapiens) (P19793 whole entry, looked up): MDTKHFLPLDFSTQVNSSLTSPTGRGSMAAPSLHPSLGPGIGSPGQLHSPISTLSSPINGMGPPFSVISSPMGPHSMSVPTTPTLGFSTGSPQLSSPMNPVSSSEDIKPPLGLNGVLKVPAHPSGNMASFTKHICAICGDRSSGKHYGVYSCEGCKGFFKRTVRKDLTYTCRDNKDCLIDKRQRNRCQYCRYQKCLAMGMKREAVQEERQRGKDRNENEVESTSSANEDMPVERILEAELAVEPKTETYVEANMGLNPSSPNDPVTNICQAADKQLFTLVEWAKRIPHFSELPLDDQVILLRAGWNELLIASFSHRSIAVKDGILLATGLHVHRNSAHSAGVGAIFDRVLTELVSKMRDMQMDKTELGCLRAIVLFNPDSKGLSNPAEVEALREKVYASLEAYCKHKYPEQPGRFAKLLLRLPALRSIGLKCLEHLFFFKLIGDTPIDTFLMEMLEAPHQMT
Sequence of Luciferin 4-monooxygenase (Photinus pyralis) (P08659 whole entry, looked up): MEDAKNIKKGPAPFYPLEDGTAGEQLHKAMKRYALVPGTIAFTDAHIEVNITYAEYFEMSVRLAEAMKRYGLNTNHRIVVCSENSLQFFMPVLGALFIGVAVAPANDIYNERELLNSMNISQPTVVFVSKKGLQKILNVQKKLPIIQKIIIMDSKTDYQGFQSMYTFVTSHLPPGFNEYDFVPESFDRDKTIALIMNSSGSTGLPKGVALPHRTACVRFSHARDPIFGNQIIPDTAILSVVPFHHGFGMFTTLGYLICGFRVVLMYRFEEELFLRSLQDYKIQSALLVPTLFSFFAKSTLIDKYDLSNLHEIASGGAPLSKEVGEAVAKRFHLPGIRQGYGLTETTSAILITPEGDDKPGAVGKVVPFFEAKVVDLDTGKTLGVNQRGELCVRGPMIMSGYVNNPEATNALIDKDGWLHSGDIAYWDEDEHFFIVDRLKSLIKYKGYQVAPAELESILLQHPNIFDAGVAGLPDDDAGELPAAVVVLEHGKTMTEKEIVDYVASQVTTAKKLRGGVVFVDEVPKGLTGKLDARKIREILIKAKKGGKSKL
Sequence of Voltage-gated inwardly rectifying potassium channel KCNH2 (Homo sapiens) (Q12809 whole entry, looked up): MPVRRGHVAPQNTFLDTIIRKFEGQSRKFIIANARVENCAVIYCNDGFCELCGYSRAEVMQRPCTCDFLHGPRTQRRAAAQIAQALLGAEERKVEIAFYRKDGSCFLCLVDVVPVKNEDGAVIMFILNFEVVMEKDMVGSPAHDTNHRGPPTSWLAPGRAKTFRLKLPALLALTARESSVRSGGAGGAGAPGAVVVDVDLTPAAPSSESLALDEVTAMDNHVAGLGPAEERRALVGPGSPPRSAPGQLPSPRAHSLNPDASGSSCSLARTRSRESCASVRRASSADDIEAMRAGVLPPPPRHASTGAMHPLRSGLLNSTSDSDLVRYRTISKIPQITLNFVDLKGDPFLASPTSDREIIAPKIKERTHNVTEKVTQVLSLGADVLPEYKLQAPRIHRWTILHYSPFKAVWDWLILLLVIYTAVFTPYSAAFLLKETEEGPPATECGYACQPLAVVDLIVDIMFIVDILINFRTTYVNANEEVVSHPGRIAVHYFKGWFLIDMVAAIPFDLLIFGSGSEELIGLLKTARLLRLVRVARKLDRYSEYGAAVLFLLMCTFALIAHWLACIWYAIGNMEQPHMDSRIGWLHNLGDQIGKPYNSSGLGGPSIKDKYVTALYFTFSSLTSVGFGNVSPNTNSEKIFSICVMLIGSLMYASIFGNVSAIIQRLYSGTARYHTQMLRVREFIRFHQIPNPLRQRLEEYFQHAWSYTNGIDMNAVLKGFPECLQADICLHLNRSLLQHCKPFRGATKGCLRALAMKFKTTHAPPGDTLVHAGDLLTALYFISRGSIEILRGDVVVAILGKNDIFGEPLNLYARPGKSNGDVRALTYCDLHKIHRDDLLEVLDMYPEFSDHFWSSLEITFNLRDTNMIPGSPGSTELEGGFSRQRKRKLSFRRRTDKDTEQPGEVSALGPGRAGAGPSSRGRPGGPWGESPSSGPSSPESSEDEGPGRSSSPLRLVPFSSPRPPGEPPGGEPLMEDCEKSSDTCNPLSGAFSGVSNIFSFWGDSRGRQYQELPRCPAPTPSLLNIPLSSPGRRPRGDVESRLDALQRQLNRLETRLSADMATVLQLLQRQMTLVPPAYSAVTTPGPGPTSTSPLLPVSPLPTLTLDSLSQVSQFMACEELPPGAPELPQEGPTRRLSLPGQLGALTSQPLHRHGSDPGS
Sequence of Peroxisome proliferator-activated receptor gamma (Homo sapiens) (P37231 whole entry, looked up): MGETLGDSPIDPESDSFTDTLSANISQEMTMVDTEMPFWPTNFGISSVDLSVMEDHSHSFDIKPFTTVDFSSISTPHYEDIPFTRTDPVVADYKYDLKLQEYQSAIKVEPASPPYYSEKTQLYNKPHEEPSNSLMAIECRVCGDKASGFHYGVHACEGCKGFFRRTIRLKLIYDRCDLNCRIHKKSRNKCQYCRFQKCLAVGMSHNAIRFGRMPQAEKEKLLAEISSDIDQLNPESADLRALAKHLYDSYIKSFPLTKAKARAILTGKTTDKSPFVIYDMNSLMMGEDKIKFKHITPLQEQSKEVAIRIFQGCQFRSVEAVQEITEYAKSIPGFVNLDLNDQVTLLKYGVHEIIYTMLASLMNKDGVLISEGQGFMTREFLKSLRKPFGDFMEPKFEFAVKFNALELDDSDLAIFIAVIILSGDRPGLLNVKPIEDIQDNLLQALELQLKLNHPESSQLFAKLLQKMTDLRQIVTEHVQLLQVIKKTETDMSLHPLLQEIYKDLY
Sequence of Vitamin D3 receptor (Homo sapiens) (P11473 whole entry, looked up): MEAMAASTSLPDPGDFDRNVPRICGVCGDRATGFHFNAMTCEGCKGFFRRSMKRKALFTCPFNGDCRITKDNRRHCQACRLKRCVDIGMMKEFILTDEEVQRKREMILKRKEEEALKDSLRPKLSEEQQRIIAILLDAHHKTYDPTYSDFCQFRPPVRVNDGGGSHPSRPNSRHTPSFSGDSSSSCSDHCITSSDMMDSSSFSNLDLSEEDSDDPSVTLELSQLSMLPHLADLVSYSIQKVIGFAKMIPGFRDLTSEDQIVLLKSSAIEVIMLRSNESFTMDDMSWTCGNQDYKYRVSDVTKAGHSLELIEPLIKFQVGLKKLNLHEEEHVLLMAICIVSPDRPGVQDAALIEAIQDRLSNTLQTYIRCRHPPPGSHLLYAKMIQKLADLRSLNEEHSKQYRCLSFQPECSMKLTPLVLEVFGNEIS
Sequence of Thyroid hormone receptor beta (Homo sapiens) (P10828 whole entry, looked up): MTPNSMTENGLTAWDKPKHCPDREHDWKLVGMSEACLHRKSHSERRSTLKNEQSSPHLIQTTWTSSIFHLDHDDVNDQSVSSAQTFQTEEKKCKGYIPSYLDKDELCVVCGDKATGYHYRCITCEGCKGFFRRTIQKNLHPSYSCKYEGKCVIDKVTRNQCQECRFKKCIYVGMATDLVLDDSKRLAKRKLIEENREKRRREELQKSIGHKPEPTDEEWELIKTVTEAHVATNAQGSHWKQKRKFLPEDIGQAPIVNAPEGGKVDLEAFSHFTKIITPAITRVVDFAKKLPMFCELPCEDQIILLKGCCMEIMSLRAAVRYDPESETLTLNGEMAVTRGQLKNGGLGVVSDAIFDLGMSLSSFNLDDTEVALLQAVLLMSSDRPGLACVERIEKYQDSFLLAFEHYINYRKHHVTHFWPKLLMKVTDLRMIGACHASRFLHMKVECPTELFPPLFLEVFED
Sequence of Peroxisome proliferator-activated receptor delta (Homo sapiens) (Q03181 whole entry, looked up): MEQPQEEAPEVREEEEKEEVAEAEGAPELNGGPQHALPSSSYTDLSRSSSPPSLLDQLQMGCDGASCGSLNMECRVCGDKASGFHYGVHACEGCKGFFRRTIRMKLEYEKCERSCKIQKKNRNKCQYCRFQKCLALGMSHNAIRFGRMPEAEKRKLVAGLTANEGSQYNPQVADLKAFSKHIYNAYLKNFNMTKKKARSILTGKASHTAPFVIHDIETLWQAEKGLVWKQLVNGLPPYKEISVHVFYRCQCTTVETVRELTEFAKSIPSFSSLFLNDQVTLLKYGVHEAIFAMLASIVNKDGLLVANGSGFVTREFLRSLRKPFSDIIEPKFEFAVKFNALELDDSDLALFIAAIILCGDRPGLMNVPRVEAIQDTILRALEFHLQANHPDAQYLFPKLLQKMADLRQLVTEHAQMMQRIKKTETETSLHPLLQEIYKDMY
Sequence of Glucocorticoid receptor (Homo sapiens) (P04150 whole entry, looked up): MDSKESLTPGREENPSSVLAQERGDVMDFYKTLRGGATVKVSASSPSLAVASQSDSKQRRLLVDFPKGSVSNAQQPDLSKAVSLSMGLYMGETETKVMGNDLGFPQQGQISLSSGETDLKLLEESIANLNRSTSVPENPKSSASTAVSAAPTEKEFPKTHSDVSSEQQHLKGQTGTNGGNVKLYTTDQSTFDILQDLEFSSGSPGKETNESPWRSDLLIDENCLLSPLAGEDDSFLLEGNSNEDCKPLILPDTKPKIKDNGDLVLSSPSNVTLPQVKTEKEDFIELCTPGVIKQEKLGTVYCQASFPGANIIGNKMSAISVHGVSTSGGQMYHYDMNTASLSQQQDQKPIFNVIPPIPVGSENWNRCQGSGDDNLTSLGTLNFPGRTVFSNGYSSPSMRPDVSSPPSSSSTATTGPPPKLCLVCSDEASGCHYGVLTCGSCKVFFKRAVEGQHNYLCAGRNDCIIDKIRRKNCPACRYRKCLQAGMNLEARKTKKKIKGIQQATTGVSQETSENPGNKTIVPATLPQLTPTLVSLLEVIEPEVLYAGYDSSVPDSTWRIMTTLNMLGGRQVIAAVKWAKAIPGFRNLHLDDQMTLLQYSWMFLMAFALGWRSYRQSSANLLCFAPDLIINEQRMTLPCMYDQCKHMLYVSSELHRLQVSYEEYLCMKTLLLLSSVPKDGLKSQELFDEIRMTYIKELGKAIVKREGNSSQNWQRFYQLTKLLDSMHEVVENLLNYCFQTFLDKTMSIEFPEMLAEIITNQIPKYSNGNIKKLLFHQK

Oc1ccc(Cl)cc1Sc1cc(Cl)ccc1O
outcome [1]: inactive
Potency [2]: inactive
outcome [3]: inactive
Potency [4]: inactive
Potency [5]: inactive
Potency [6]: inactive
Potency [7]: inactive

O=C1OC(c2ccc(O)cc2)(c2ccc(O)cc2)c2ccccc21
Potency [8]: 39.8 µM (active)
Potency [2]: inactive
outcome [3]: inactive
max response [9]: 14.6% and 3.81%
outcome [10]: inactive
outcome [11]: inactive
max response [12]: 6.51%
max response [13]: -28% (inactive)
activity change % (negative = inhibition) [14]: -18.5% (inactive) and 8.75% (inactive)
Potency [15]: 15.8 µM (active)
Potency [6]: 25.6 µM (active)

CCCC(=O)O[C@]1(C(=O)CO)CC[C@H]2[C@@H]3CCC4=CC(=O)CC[C@]4(C)[C@H]3[C@@H](O)C[C@@]21C
Potency [15]: inactive

C[C@]12CC[C@@H]3c4ccc(O)cc4CC[C@H]3[C@@H]1C[C@@H](O)[C@@H]2O
Potency [15]: inactive

O=c1ccc2ccccc2o1
outcome [1]: inactive
Potency [8]: inactive
max response [9]: -0.417% and -9.49%
outcome [10]: inactive
outcome [11]: inactive
max response [12]: 0.52% and -14.8% and -12.1%
max response [13]: 19.9% (inactive) and -2.2% (inactive) and -3.66% (inactive)
activity change % (negative = inhibition) [14]: -6.73% (inactive) and 13.3% (inactive) and -20.8% (inactive)
Potency [15]: inactive
Potency [4]: inactive
Potency [5]: inactive
Potency [6]: inactive

NC(=NCCCCCCN=C(N)/N=C(\N)Nc1ccc(Cl)cc1)/N=C(\N)Nc1ccc(Cl)cc1
activation [16]: -3.44% (inactive) and 1.22% (inactive)
Potency [8]: inactive
outcome [11]: inactive
max response [12]: 21.2%
Potency [13]: 39.8 µM (active)
Potency [15]: inactive

CC(C)C[C@H]1C(=O)N2CCC[C@H]2[C@]2(O)O[C@](NC(=O)[C@@H]3C=C4c5cccc6[nH]c(Br)c(c56)C[C@H]4N(C)C3)(C(C)C)C(=O)N12
Potency [15]: inactive

CC(=O)CC(c1ccc([N+](=O)[O-])cc1)c1c(O)c2ccccc2oc1=O (stereo not drawn)
Potency [15]: inactive

CC(O)C(=O)O (stereo not drawn)
max response [17]: -0.0545%
Potency [18]: inactive
Potency [2]: inactive
outcome [3]: inactive
max response [9]: -16.3%
outcome [10]: inactive
outcome [11]: inactive
max response [12]: 7.59%
max response [13]: 2.3% (inactive)
activity change % (negative = inhibition) [14]: -8.09% (inactive)
Potency [15]: inactive
Potency [4]: inactive
Potency [6]: inactive
Potency [7]: inactive

C#C[C@]1(OC(C)=O)CC[C@H]2[C@@H]3CCC4=C[C@@H](OC(C)=O)CC[C@@H]4[C@H]3CC[C@@]21C
Potency [15]: inactive

CC(C)(C)CC(C)(C)c1ccc(OCCOCC[N+](C)(C)Cc2ccccc2)cc1
outcome [1]: inactive
outcome [3]: inactive
Potency [4]: inactive
Potency [5]: 32.2 µM (active)

COc1cccc2c1C(=O)c1c(O)c3c(c(O)c1C2=O)C[C@@](O)(C(=O)CO)C[C@@H]3O[C@H]1C[C@H](N)[C@H](O)[C@H](C)O1
max response [17]: -92.6%
Potency [18]: 1.41 µM (active)
outcome [3]: inactive
outcome [11]: inactive
max response [12]: -19.8%
Potency [13]: 2 µM (active)
Potency [14]: 5.62 µM (active) and 4.47 µM (active)
Potency [15]: inactive

NC(=O)CC[C@@H]1NC(=O)[C@H](Cc2ccccc2)NC(=O)[C@H](Cc2ccc(O)cc2)NC(=O)CCSSC[C@@H](C(=O)N2CCC[C@H]2C(=O)N[C@@H](CCCN=C(N)N)C(=O)NCC(N)=O)NC(=O)[C@H](CC(N)=O)NC1=O
Potency [15]: inactive
